{
  "source": "the supplement of paper PMC8728848",
  "binders": {"B1": {"name": "Pbx2CASH domain (Cryptococcus neoformans) (protein)", "chain": "GIPGPNRLYRLSGPIIFTAADQEIATYGYPTGSERAVLRVEGRNTATAIQGDCRRCARVSVKNLVVDGNRKKLGRMRDFQLATGLVVLGGNEGQSIQNSWIKNPRGFTAIHIREGDKLQCSGARVEKNEIGPVGEEYDPEKDGDDPEMSPLGRPLADGVSIACRDSFIRDNTFRDNTDAAIVVYCSPGTLIHA"}},
  "assay_in_all_cases": "glycan array binding signal (z-score within array); higher = stronger binding",
  "settings_in_all_cases": "glycan notation: IUPAC condensed, linker removed",
  "key": {"[1]": {"target": "Fuc(a1-2)Gal(b1-3)GalNAc(b1-4)[Neu5Ac(a2-3)]Gal(b1-4)Glc", "summary_of_the_method": "(§1)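 Glycan array data were curated from 3228 arrays in the Consortium for Functional Glycomics database and kept only where the protein sequence was available. Glycan names were converted to IUPAC-condensed notation, and columns mapping to the same glycan were averaged. The binding signal is a within-array Z-score, averaged across arrays of the same protein sequence at different concentrations or buffers and across linkers. Negative Z-scores can be read as non-binding.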"}, "[2]": {"target": "Fuc(a1-2)Gal(b1-3)[Fuc(a1-4)]GlcNAc(b1-2)Man(a1-3)[Fuc(a1-2)Gal(b1-3)[Fuc(a1-4)]GlcNAc(b1-2)Man(a1-3)]Man(b1-4)GlcNAc(b1-4)GlcNAc", "summary_of_the_method": "as §1"}, "[3]": {"target": "Fuc(a1-2)Gal(b1-3)[Fuc(a1-4)]GlcNAc(b1-3)[Gal(b1-4)GlcNAc(b1-6)]Gal(b1-4)Glc", "summary_of_the_method": "as §1"}, "[4]": {"target": "Fuc(a1-2)Gal(b1-4)GlcNAc(b1-2)Man(a1-3)[Fuc(a1-2)Gal(b1-4)GlcNAc(b1-2)Man(a1-6)]Man(b1-4)GlcNAc(b1-4)[Fuc(a1-6)]GlcNAc", "summary_of_the_method": "as §1"}, "[5]": {"target": "Fuc(a1-2)Gal(b1-4)[Fuc(a1-3)]GlcNAc(b1-3)GalNAc", "summary_of_the_method": "as §1"}, "[6]": {"target": "Fuc(a1-2)Gal(b1-4)[Fuc(a1-3)]GlcNAc(b1-3)[Neu5Ac(a2-6)Gal(b1-4)GlcNAc(b1-6)]Gal(b1-4)Glc", "summary_of_the_method": "as §1"}, "[7]": {"target": "Fuc(a1-2)[Gal(a1-3)]Gal(b1-4)[Fuc(a1-3)]GlcNAc", "summary_of_the_method": "as §1"}, "[8]": {"target": "Fuc(a1-2)[GalNAc(a1-3)]Gal(b1-4)GlcNAc(b1-2)Man(a1-3)[Fuc(a1-2)[GalNAc(a1-3)]Gal(b1-4)GlcNAc(b1-2)Man(a1-6)]Man(b1-4)GlcNAc(b1-4)[Fuc(a1-6)]GlcNAc", "summary_of_the_method": "as §1"}, "[9]": {"target": "Fuc(a1-2)[GalNAc(a1-3)]Gal(b1-4)[Fuc(a1-3)]GlcNAc(b1-3)GalNAc", "summary_of_the_method": "as §1"}, "Fuc(a1-3)GlcNAc": {"target": "Fuc(a1-3)GlcNAc", "summary_of_the_method": "as §1"}, "[10]": {"target": "Fuc(a1-3)[Gal(b1-4)]GlcNAc(b1-2)Man(a1-3)[Fuc(a1-3)[Gal(b1-4)]GlcNAc(b1-2)Man(a1-6)]Man(b1-4)GlcNAc(b1-4)GlcNAc", "summary_of_the_method": "as §1"}, "Gal(a1-3)Gal(b1-3)GlcNAc": {"target": "Gal(a1-3)Gal(b1-3)GlcNAc", "summary_of_the_method": "as §1"}, "[11]": {"target": "Gal(a1-3)Gal(b1-3)GlcNAc(b1-2)Man", "summary_of_the_method": "as §1"}, "[12]": {"target": "Gal(a1-3)Gal(b1-3)[Fuc(a1-4)]GlcNAc(b1-2)Man(a1-3)[Gal(a1-3)Gal(b1-3)[Fuc(a1-4)]GlcNAc(b1-2)Man(a1-6)]Man(b1-4)GlcNAc(b1-4)GlcNAc", "summary_of_the_method": "as §1"}, "[13]": {"target": "Gal(a1-3)Gal(b1-4)GlcNAc(b1-2)Man(a1-3)[Gal(a1-3)Gal(b1-4)GlcNAc(b1-2)Man(a1-6)]Man(b1-4)GlcNAc(b1-4)GlcNAc", "summary_of_the_method": "as §1"}, "[14]": {"target": "Gal(a1-3)Gal(b1-4)GlcNAc(b1-6)GalNAc", "summary_of_the_method": "as §1"}, "Gal(b1-2)Gal": {"target": "Gal(b1-2)Gal", "summary_of_the_method": "as §1"}, "[15]": {"target": "Gal(b1-3)GlcNAc(b1-3)Gal(b1-4)GlcNAc(b1-2)[Gal(b1-3)GlcNAc(b1-3)Gal(b1-4)GlcNAc(b1-6)]Man(a1-6)[Gal(b1-3)GlcNAc(b1-3)Gal(b1-4)GlcNAc(b1-2)Man(a1-3)]Man(b1-4)GlcNAc(b1-4)[Fuc(a1-6)]GlcNAc", "summary_of_the_method": "as §1"}, "[16]": {"target": "Gal(b1-3)GlcNAc(b1-3)GalNAc", "summary_of_the_method": "as §1"}, "[17]": {"target": "Gal(b1-3)[Fuc(a1-4)]GlcNAc(b1-2)Man(a1-3)[Gal(b1-3)[Fuc(a1-4)]GlcNAc(b1-2)Man(a1-6)]Man(b1-4)GlcNAc(b1-4)[Fuc(a1-6)]GlcNAc", "summary_of_the_method": "as §1"}, "[18]": {"target": "Gal(b1-3)[Fuc(a1-4)]GlcNAc(b1-6)GalNAc", "summary_of_the_method": "as §1"}, "[19]": {"target": "Gal(b1-3)[Neu5Ac(a2-6)]GlcNAc(b1-4)Gal(b1-4)Glc", "summary_of_the_method": "as §1"}, "[20]": {"target": "Gal(b1-4)GlcNAc(b1-2)Man(a1-3)[Gal(b1-4)GlcNAc(b1-2)Man(a1-6)]Man(b1-4)GlcNAc(b1-4)[Fuc(a1-6)]GlcNAc", "summary_of_the_method": "as §1"}, "[21]": {"target": "Gal(b1-4)GlcNAc(b1-2)[Gal(b1-4)GlcNAc(b1-4)]Man(a1-3)[GlcNAc(b1-4)][Gal(b1-4)GlcNAc(b1-2)[Gal(b1-4)GlcNAc(b1-6)]Man(a1-6)]Man(b1-4)GlcNAc(b1-4)GlcNAc", "summary_of_the_method": "as §1"}, "[22]": {"target": "Gal(b1-4)GlcNAc(b1-2)[Gal(b1-4)GlcNAc(b1-6)]Man(a1-6)[Gal(b1-4)GlcNAc(b1-2)Man(a1-3)]Man(b1-4)GlcNAc(b1-4)GlcNAc", "summary_of_the_method": "as §1"}, "[23]": {"target": "Gal(b1-4)GlcNAc(b1-3)Gal(b1-4)GlcNAc(b1-2)Man(a1-3)[Gal(b1-4)GlcNAc(b1-3)Gal(b1-4)GlcNAc(b1-2)Man(a1-6)]Man(b1-4)GlcNAc(b1-4)GlcNAc", "summary_of_the_method": "as §1"}, "[24]": {"target": "Gal(b1-4)GlcNAc(b1-3)Gal(b1-4)GlcNAc(b1-2)Man(a1-3)[Gal(b1-4)GlcNAc(b1-3)Gal(b1-4)GlcNAc(b1-2)Man(a1-6)]Man(b1-4)GlcNAc(b1-4)[Fuc(a1-6)]GlcNAc", "summary_of_the_method": "as §1"}, "[25]": {"target": "Gal(b1-4)GlcNAc(b1-3)Gal(b1-4)GlcNAc(b1-3)Gal(b1-4)GlcNAc(b1-2)Man(a1-3)[Gal(b1-4)GlcNAc(b1-3)Gal(b1-4)GlcNAc(b1-3)Gal(b1-4)GlcNAc(b1-2)Man(a1-6)]Man(b1-4)GlcNAc(b1-4)GlcNAc", "summary_of_the_method": "as §1"}, "[26]": {"target": "Gal(b1-4)GlcNAc(b1-3)Gal(b1-4)GlcNAc(b1-3)Gal(b1-4)GlcNAc(b1-2)Man(a1-3)[Gal(b1-4)GlcNAc(b1-3)Gal(b1-4)GlcNAc(b1-3)Gal(b1-4)GlcNAc(b1-2)Man(a1-6)]Man(b1-4)GlcNAc(b1-4)[Fuc(a1-6)]GlcNAc", "summary_of_the_method": "as §1"}},
  "note": "Shown is part of a subset that was picked to be rich in the strongest signals.",
  "data": [
    {"binder": "B1", "values": [
      {"measurement": "glycan array binding signal (z-score)", "setting": "[1]", "result": -0.327},
      {"measurement": "glycan array binding signal (z-score)", "setting": "[2]", "result": 0.448},
      {"measurement": "glycan array binding signal (z-score)", "setting": "[3]", "result": -0.27},
      {"measurement": "glycan array binding signal (z-score)", "setting": "[4]", "result": 0.625},
      {"measurement": "glycan array binding signal (z-score)", "setting": "[5]", "result": 5.37},
      {"measurement": "glycan array binding signal (z-score)", "setting": "[6]", "result": 0.299},
      {"measurement": "glycan array binding signal (z-score)", "setting": "[7]", "result": -0.331},
      {"measurement": "glycan array binding signal (z-score)", "setting": "[8]", "result": -0.315},
      {"measurement": "glycan array binding signal (z-score)", "setting": "[9]", "result": 2.74},
      {"measurement": "glycan array binding signal (z-score)", "setting": "Fuc(a1-3)GlcNAc", "result": -0.751},
      {"measurement": "glycan array binding signal (z-score)", "setting": "[10]", "result": -0.141},
      {"measurement": "glycan array binding signal (z-score)", "setting": "Gal(a1-3)Gal(b1-3)GlcNAc", "result": 0.751},
      {"measurement": "glycan array binding signal (z-score)", "setting": "[11]", "result": 1.4},
      {"measurement": "glycan array binding signal (z-score)", "setting": "[12]", "result": 2.46},
      {"measurement": "glycan array binding signal (z-score)", "setting": "[13]", "result": 0.227},
      {"measurement": "glycan array binding signal (z-score)", "setting": "[14]", "result": -0.025},
      {"measurement": "glycan array binding signal (z-score)", "setting": "Gal(b1-2)Gal", "result": -0.585},
      {"measurement": "glycan array binding signal (z-score)", "setting": "[15]", "result": 2.19},
      {"measurement": "glycan array binding signal (z-score)", "setting": "[16]", "result": 0.422},
      {"measurement": "glycan array binding signal (z-score)", "setting": "[17]", "result": -0.077},
      {"measurement": "glycan array binding signal (z-score)", "setting": "[18]", "result": 1.39},
      {"measurement": "glycan array binding signal (z-score)", "setting": "[19]", "result": -0.128},
      {"measurement": "glycan array binding signal (z-score)", "setting": "[20]", "result": -0.487},
      {"measurement": "glycan array binding signal (z-score)", "setting": "[21]", "result": 0.057},
      {"measurement": "glycan array binding signal (z-score)", "setting": "[22]", "result": -0.632},
      {"measurement": "glycan array binding signal (z-score)", "setting": "[23]", "result": 3.98},
      {"measurement": "glycan array binding signal (z-score)", "setting": "[24]", "result": 0.897},
      {"measurement": "glycan array binding signal (z-score)", "setting": "[25]", "result": 6.89},
      {"measurement": "glycan array binding signal (z-score)", "setting": "[26]", "result": 0.266}
    ]}
  ]
}
